High-throughput results (PubChem BioAssay)
CYP2C19 inhib – blockers of cytochrome P450 2C19 activity – biochemical, luminescence, ADME assay, primary screen; CYP2C19 Supersomes, luciferin-H EGE luminescence, 30 min; inhibition, % at 5 µM; hit rate 21% among 96,000; AID 778, 2007;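 active means CYP2C19 inhibition above a set limit at 5 µM in the primary screen, cut at about 50% in these data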
Target sequence (P33261 whole entry, looked up): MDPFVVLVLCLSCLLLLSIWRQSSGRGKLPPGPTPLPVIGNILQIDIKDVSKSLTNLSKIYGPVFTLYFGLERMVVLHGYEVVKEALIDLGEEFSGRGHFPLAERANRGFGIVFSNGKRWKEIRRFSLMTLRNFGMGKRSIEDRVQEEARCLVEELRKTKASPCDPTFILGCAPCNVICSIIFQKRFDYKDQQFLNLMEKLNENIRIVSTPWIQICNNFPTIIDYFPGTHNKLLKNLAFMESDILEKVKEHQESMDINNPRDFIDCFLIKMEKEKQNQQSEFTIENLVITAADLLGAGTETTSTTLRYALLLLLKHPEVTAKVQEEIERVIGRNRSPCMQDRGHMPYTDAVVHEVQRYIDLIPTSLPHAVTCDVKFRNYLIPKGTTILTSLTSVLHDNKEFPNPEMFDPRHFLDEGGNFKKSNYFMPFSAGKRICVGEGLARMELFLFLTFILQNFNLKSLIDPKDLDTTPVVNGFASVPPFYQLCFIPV
CYP2C19 act – human CYP2C19 activators, primary screen, biochemical, luminescence. Cytochrome P450 2C19 (Homo sapiens), P33261. recombinant CYP2C19, luciferin-H EGE luminescence; stronger effect = higher value; 0 = fully inhibited enzyme, 1 = untreated enzyme. activation factor at 5 µM. 96,000 tested, under 10 active. AID 1025, 2008;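 active means activation factor of at least 2 at 5 µM in the primary screen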
PostGolgi ctrl – growth inhibition of yeast control strain, primary screen, counter-screen for post-Golgi transport modulator project. efflux-deficient yeast background strain, growth absorbance A615, 16 h. inhibition, % at 10 µM. hit rate 5% among 98,000. AID 738, 2007
PostGolgi yeast – phenotypic screen on post-Golgi transport, primary screen | AID 739, 2007 | hit rate 0.9% among 98,000 | post-Golgi transport phenotypic cell assay | inhibition, % at 10 µM;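 further: yeast cells grown in 1536-well plates; yeast grown about 18 h at 30C before absorbance read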
CYP2C9 inh – blockers of cytochrome P450 2C9 activity – biochemical, luminescence, ADME assay, primary screen | P11712 | CYP2C9 Supersomes, luciferin-H conversion | inhibition, % at 5 µM | hit rate 20% among 96,000;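 active means blocking of liver enzyme CYP2C9 beyond about 50% at 5 µM, limit read from the data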
CYP2C9 act – human CYP2C9 activators, primary screen, biochemical, luminescence; Cytochrome P450 2C9 (Homo sapiens), P11712; recombinant CYP2C9, luciferin-H conversion; stronger effect = higher value; factor 1 = untreated enzyme, 0 = blocked; activation factor at 5 µM; hit rate 1.4% among 96,000; AID 1024, 2008;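 active means activation factor of 2 or more for CYP2C9 at a 5 µM dose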
Large screens that a line does not name were inactive. This is a sample that favours compounds with a hit; in the whole collection about 32% have one here. Unless noted, no stated cut-off is given here; in the data, active means inhibition above about 30%; inactive means the rest.

CCn1cc(C(=O)NCc2ccco2)c(=O)c2cc(S(=O)(=O)N3CCC(C)CC3)ccc21	CYP2C9 inh 66
O=C1CC(c2ccc3c(c2)OCO3)c2cc3c(cc2N1)OCO3 (configuration not stated)	CYP2C19 inhib 64.4, CYP2C9 inh 60.3
CC1=C(C(=O)Nc2ccccc2Cl)C(c2ccc(N(C)C)cc2)NC(=O)N1 (configuration not stated)	none
COc1ccc(CC(=O)Nc2cccc(-c3nnc(-c4cccc(C)c4)o3)c2)cc1OC	CYP2C19 inhib 98, CYP2C9 inh 88
Cn1c(SCC(=O)N2c3ccccc3Sc3ccc(Cl)cc32)nnc1-c1ccco1	PostGolgi ctrl 60, PostGolgi yeast 53 (no result: CYP2C19 inhib, CYP2C19 act, CYP2C9 inh, CYP2C9 act)
O=[N+]([O-])c1ccc(S(=O)(=O)N2CCN(Cc3c[nH]c4ccccc34)CC2)cc1	none
COc1ccc(C(C(=O)NC2CCCC2)N(Cc2ccc(F)cc2)C(=O)c2ccn[nH]2)cc1OC (configuration not stated)	none
CC(C)NC(=O)COC(=O)c1ccc(Cl)c(S(=O)(=O)N2CCCC2)c1	PostGolgi ctrl 31.9
CCOC(=O)c1cnc(-c2ccccc2)nc1N(C)C	none
COc1cc2[nH]c(=O)n(CCCCCC(=O)NCCc3c[nH]c4ccccc34)c(=O)c2cc1OC	CYP2C19 inhib 64, CYP2C9 inh 67
CC(=O)Nc1ccc(S(=O)(=O)N2CCc3c(Cl)cccc3C2)cc1	CYP2C19 inhib 64.6, CYP2C9 act 2.7
O=C(CCCOc1ccc(Cl)cc1)N1CCCCC1	CYP2C19 inhib 97.9
COc1ccc(S(=O)(=O)Nc2cc3c(C(C)=O)c(C)oc3c3ccccc23)cc1	CYP2C19 inhib 93, PostGolgi ctrl 65, CYP2C9 inh 84
Cc1ccsc1C(=O)OCc1nc2ccccc2c(=O)[nH]1	CYP2C19 inhib 72, CYP2C9 inh 87
CC(C)Cn1cc(C(=O)NC2CCN(Cc3ccccc3)CC2)c2c3ccccc3n(C)c2c1=O	CYP2C19 inhib 57.3
CCCCCCc1nc2ccccc2c(=O)n1NC(=O)c1c(O)c2cccc3c2n(c1=O)CCC3	none
CC1CCCC(C)N1CCNC(=O)CCn1nc(-c2ccccc2)ccc1=O (configuration not stated)	none
CC(=O)N1c2ccccc2N(Cc2ccc(C)cc2C)C(=O)C1(C)C	CYP2C19 inhib 95.0, CYP2C9 inh 81.2
FC(F)(F)c1ccc(CSc2nccn2-c2ccccc2)cc1	CYP2C19 inhib 82, CYP2C9 inh 88
Cc1ccc(SCc2cc(=O)n3[nH]c(C)nc3n2)cc1	CYP2C9 inh 56.0
O=c1[nH]c(N/N=C/c2ccccc2)nc2ccccc12	none
CCCn1c(C)cc(C(=O)COC(=O)c2cc(S(=O)(=O)NCC(C)C)c(Cl)cc2Cl)c1C	CYP2C19 inhib 66.2
Cc1cccc(OCC(=O)Nc2cc(C)ccc2O)c1	CYP2C19 inhib 60
COc1ccc2c(C(=O)CN3CCC(C)CC3)c[nH]c2c1	none
CCNS(=O)(=O)c1ccc(NS(=O)(=O)c2cc(C)ccc2C)cc1	CYP2C19 inhib 64, CYP2C9 inh 97
C=CCn1c2ccccc2c2nnc(SCC(=O)Nc3c(C)n(C)n(-c4ccccc4)c3=O)nc21	none
CCOC(=O)N1CCC(N(C(=O)Nc2ccccc2)C(C)CC)CC1 (configuration not stated)	none
O=C(Nc1cccc(S(=O)(=O)N2CCOCC2)c1)c1ccco1	CYP2C19 inhib 75.0
CSC1=N/C(=C\c2ccc(C)o2)C(=O)S1	none
C=CCNC(=O)c1ccccc1S(=O)c1ccccc1C#N (configuration not stated)	none
CCCn1nc(NC(=O)c2cccs2)c2cc3ccccc3nc21	none
COC(=O)c1ccc(S(=O)(=O)N2CCCCC2)o1	none
CCOC(=O)c1cnc(SCC(=O)c2ccccc2)nc1N	CYP2C19 inhib 78
O=C(OCCCN1CCCC1)C1(c2ccccc2)CCCC1	none
O=C(O)C1C2CCC(C2)C1C(=O)NCCCn1ccnc1 (configuration not stated)	CYP2C19 inhib 79, CYP2C9 inh 52 (no result: PostGolgi ctrl, PostGolgi yeast)
COc1cc(S(=O)(=O)N2CCN(c3ccccc3)CC2)ccc1Cl	none
C/C(=N\NC(=O)CSCc1ccc(Cl)cc1)c1ccc2c(c1)OCCO2	CYP2C19 inhib 84, PostGolgi ctrl 31, CYP2C9 inh 64
Nc1c(C(=O)NC2CCCC2)sc2nc(-c3cccs3)ccc12	CYP2C19 inhib 72
Cc1ccc(C)c(NC(=S)NCc2ccc3c(c2)OCO3)c1	CYP2C19 inhib 56
COc1cc(S(=O)(=O)NC2CCCCC2C)ccc1Cl (configuration not stated)	CYP2C19 inhib 97, PostGolgi ctrl 49
O=C(NCCOC(=O)c1ccncc1)c1ccccc1	CYP2C19 inhib 71, CYP2C9 inh 92
O=C(Cn1nnc2ccccc21)NCc1ccccc1	none
CN(C)c1ccc2c(O)cc(=O)n(C)c2c1	none
CCOC(=O)c1c(N)sc2c(NC(C)=O)cccc12	none
CS(=O)(=O)N(CC(=O)N1CCOCC1)Cc1ccc(Cl)cc1	CYP2C19 inhib 56
COc1ccccc1OCc1ccc(C(=O)NN)cc1	CYP2C19 inhib 62.3
CCC(=O)NCCc1nc2ccccc2[nH]1	none
COC(=O)C1C(=O)/C(=C(/C)N2CCCC2)C(=O)CC1(C)C (configuration not stated)	none
Cc1cccc(Nc2nc(N)nc(CN3CCN(Cc4ccc5c(c4)OCO5)CC3)n2)c1	none
Cc1ccc(CCNC(=O)CN2CCN(Cc3ccccc3F)C2=O)cc1	CYP2C9 inh 81
CCc1ccccc1NC(=O)c1ccc(F)c(S(=O)(=O)N2CCC(C(N)=O)CC2)c1	none
CCCC(=O)NNC(=O)Nc1ccccc1	none
Cc1ccc(NC(=O)CCSc2nnc(-c3ccco3)o2)cc1	none
N#CC(c1ccccc1F)(c1ncc(C(F)(F)F)cc1Cl)N1CCOCC1 (configuration not stated)	none
COc1ccc(C(=O)c2ccc(CC#N)s2)cc1	CYP2C19 inhib 56.2
CCOC(=O)C(C)n1cnc2c(nnn2Cc2ccc(Cl)cc2)c1=O (configuration not stated)	CYP2C9 act 2.5
Cc1nnc(NC(=O)c2cccc(S(=O)(=O)N3CC(c4ccccc4)CC3=O)c2)s1 (configuration not stated)	none
COc1cccc(-c2n[nH]c(=S)n2Cc2ccco2)c1OC	none
Cc1nn(-c2ccccc2)c2[nH]c(=O)c(CNc3ccc4c(c3)OCCO4)cc12	CYP2C9 inh 61
Cc1cccc(N2CCN(C(=O)c3cccc(N4C(=O)C5CC=CC(C)C5C4=O)c3)CC2)c1C (configuration not stated)	CYP2C9 inh 59
CCOC(=O)c1[nH]c(C)c(C(=O)Nc2ccc(C)cc2C)c1C	none
O=C(CSc1nnc(Cc2ccccc2)o1)N1CCOCC1	none
